In PubChem BioAssay (NCATS):
Inconclusive results are not listed. Values without a mark were called inactive. Active and inactive are the calls of the source. Calls come from the whole dose curve; as a rule, active = well fitted inhibition curve with a large enough effect; inconclusive = small, poorly fitted or top-dose-only effect; inactive = no such curve, though single readings can be large or run the other way.

The molecules below were run against Cytochrome P450 2D6 (Homo sapiens) (UniProt P10635) (assay: qHTS Assay for Inhibitors and Substrates of Cytochrome P450 2D6 (AID 891; note: nearly all actives have a fitted effect of over 60% in size)). Details: recombinant CYP2D6, luciferin-ME EGE luminescence; series mostly up to 57.1 µM; activity change, negative = inhibition: at the top concentration.
Description: NIH Molecular Libraries Screening Centers Network [MLSCN]
NIH Chemical Genomics Center [NCGC]
The P450 gene superfamily is involved in the metabolism and clearance of xenobiotics. This assay used human CYP2D6 to measure the demethylation of ethylene glycol ester of luciferin 6' methyl ether (Luciferin-ME EGE; […]) to luciferin. The luciferin is then measured by luminescence after the addition of a luciferase detection reagent. Luciferin-ME EGE concentration in the assay was equal to its Km for CYP2D6. Inhibitors and some substrates limit the production of luciferin, and decrease measured luminescence.
NCGC Assay Protocol Summary:
Two uL of enzyme and substrate mix (final concentrations: 5nM CYP2D6, 30uM Luciferin-ME EGE, 100mM KPO4) were dispensed into a white, solid bottom 1536-well microtiter plate. 23nL of compound was transferred by a pin tool. The plate was incubated at room temperature for 10 min. Two uL of an NADPH regeneration solution (Promega supplied reagent) was dispensed and the reaction was allowed to continue for 60 min at room temperature. Then the reaction was stopped by reconstituted luciferin detection buffer. After another 20 min of incubation the plate was read on the ViewLux (Perkin Elmer) at 60 sec exposure and 2x2 binning. This protocol was carried out with Promega-Glo reagents and further information can be found at http://www.promega.com/tbs/tb325/tb325.pdf. Data were normalized to the to AC100 inhibition (1.43 uM quinidine).
Keywords: P450, CYP2D6, Luciferase, MLSMR, MLSCN, NIH Roadmap, qHTS, NCGC
% is set by controls: 0 for no effect and ±100 for the full control effect; potency is the fitted concentration of half-maximal effect.

Cytochrome P450 2D6 (Homo sapiens), sequence (P10635 whole entry, looked up): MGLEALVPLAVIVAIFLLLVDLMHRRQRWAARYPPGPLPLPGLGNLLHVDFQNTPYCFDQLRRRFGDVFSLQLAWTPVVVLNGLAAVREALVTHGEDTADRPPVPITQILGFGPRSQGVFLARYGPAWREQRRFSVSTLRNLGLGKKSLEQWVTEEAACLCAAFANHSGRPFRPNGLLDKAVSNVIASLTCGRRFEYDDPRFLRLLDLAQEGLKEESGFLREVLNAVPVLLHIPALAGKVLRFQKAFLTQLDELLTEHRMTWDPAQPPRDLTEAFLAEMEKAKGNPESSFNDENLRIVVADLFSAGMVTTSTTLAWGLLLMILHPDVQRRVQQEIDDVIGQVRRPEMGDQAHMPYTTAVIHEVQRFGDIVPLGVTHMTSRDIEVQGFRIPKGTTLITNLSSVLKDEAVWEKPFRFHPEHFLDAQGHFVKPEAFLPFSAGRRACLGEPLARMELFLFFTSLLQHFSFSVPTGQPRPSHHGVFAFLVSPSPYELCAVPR

| SMILES | Potency | activity change, negative = inhibition |
| --- | --- | --- |
| Clc1ccc(C(c2ccc(Cl)cc2)n2cc[n+](C[C@@H](OCc3ccc(Cl)cc3Cl)c3ccc(Cl)cc3Cl)c2)cc1 | 39.8 nM (active) | – |
| CCN(CC)C(=O)N[C@H]1C[C@H]2c3cccc4[nH]cc(c34)C[C@@H]2N(C)C1 | 39.8 nM (active) | – |
| C[C@@]12CC[C@H](O)C[C@@H]1CC[C@H]1[C@H]2C[C@@H](O)[C@]2(C)[C@@H](C3=CC(=O)OC3)CC[C@@]12O | – | -16.9% |
| N#CC(=C(/N)Sc1ccccc1N)/C(C#N)=C(/N)Sc1ccccc1N | 20 nM (active) | – |
| CC1=CC(=O)C2=C(C)C[C@H](O)[C@@H]3[C@@H](OC(=O)[C@H]3C)[C@H]12 | – | 0.08% |
| CC(C)(C)[C@@]1(O)C[C@@H]2OC(=O)C[C@@]23C(=O)O[C@H]2OC(=O)[C@@H](O)[C@]231 | – | -10.1% |
| CCN1C[C@@]2(COC)[C@H](O)C[C@H](OC)[C@@]34[C@@H]5C[C@@]6(O)[C@H](OC(=O)c7ccccc7)[C@H]5[C@@](OC(C)=O)([C@H]([C@@H](OC)[C@H]23)[C@H]14)[C@H](O)[C@@H]6OC | – | 0.886% |
| O[Si@](CCCN1CCCCC1)(c1ccc(F)cc1)C1CCCCC1 | 501 nM (active) | – |
| CCN1C[C@@]2(C)CC[C@H](O)[C@@]34[C@@H]5C[C@H]6[C@H](O)[C@@H]5[C@](O)(C[C@@H]6OC)[C@H](C[C@@H]23)[C@H]14 | – | 3.08% |
| CC[C@H]1CN2CC[C@@H]1C[C@@H]2[C@H](O)c1ccnc2ccccc12 | 3160 nM (active) | – |
| c1ccc(-c2cc3c(nc2-c2ccccc2)CCNC3)cc1 | – | 5.57% [at 11.4 µM] |
| CC(=O)N1C[C@@H]2C[C@H](C1)c1cccc(=O)n1C2 | – | -0.651% |
| C=C(C)[C@@H]1CN[C@H](C(=O)O)[C@H]1CC(=O)O | – | 0.622% |
| C/C=C1\C[C@H](C)[C@](O)(CO)C(=O)OCC2=CCN3CC[C@@H](OC1=O)[C@@H]23 | – | 8.17% |
| C[C@H]1CC[C@]2(NC1)O[C@@H]1C[C@@H]3[C@@H]4CC=C5C[C@H](O)CC[C@@]5(C)[C@H]4CC[C@@]3(C)[C@H]1[C@@H]2C | – | 0.754% |
| COCOc1ccc(Br)cc1C(=O)/C=C\c1ccc2c(c1)OCO2 | 3160 nM (active) | – |
| CC1Cc2c(cnc3c2CN(C)CC3)CO1 (stereo not given) | – | 10.1% [at 11.4 µM] |
| CN1C[C@H](CO)C=C2c3cccc4[nH]cc(c34)C[C@H]21 | 25.1 nM (active) | – |
| CN1CCc2nc(CO)c(CO)cc2C1 | – | -13.1% [at 11.4 µM] |
| C[C@@]12CCC[C@](C)(C(=O)O)[C@@H]1CCc1ccc(O)cc12 | – | 5.07% |

| SMILES | Potency | activity change, negative = inhibition |
| --- | --- | --- |
| C[C@H](N[C@@H](C)CCc1ccccc1)[C@H](O)c1ccc(O)cc1 | 2000 nM (active) | – |
| CC(C)(C)c1ccc(OC(=O)Nc2ccc(O)c(C(=O)O)c2)cc1 | – | 22.6% [at 11.4 µM] |
| c1ccc(CN2CCC3(CCc4ccccc43)CC2)cc1 | 6.3 nM (active) | – |
| N[C@]1(C(=O)O)CC[C@@H](C(=O)O)C1 | – | 5.67% |
| O[C@@H]1[C@@H]2c3cc4c(cc3CN3CCC(=C[C@@H]1O)[C@H]23)OCO4 | 3980 nM (active) | – |
| CN1[C@H](CC(=O)c2ccccc2)CCC[C@H]1C[C@@H](O)c1ccccc1 | 10 nM (active) | – |
| C[C@@H](COc1ccccc1)N(CCCl)Cc1ccccc1 | 1580 nM (active) | – |
| COc1cc2c(cc1O)-c1c(O)c(OC)cc3c1[C@H](C2)N(C)CC3 | 2510 nM (active) | – |
| C=CCCN1C[C@@H]2C[C@H](C1)c1cccc(=O)n1C2 | – | 0.518% |
| O[C@@H](c1cc(-c2ccccc2)nc2c1ccc1ccccc12)[C@@H]1CCCCN1 | 3160 nM (active) | – |
| COc1c(-c2ccccc2)oc2c(ccc3occc32)c1=O | 10000 nM (active) | – |
| COc1cc2c(cc1OC)-c1c(O)c(OC)cc3c1[C@@H](C2)N(C)CC3 | 15800 nM (active) | – |
| N[C@@H](Cc1cc(O)c(O)cc1O)C(=O)O | – | -6.85% |
| OC[C@H]1CCCN2CCCC[C@@H]12 | – | -5.54% |
| CCN1C[C@@]2(COC(=O)c3ccccc3N3C(=O)C[C@H](C)C3=O)CC[C@H](OC)[C@@]34[C@@H]5CC6[C@@H](OC)C[C@@](O)([C@H]5[C@H]6OC)C(O)([C@@H]13)[C@@H](OC)[C@H]24 | – | -10.9% |
| CC[C@]1(O)C(=O)OCc2c1cc1n(c2=O)Cc2cc3ccccc3nc2-1 | – | 8.08% |
| CCC1=C(C[C@H]2NCCc3ccccc32)C[C@@H]2c3cc(OC)c(OC)cc3CCN2C1 | 2510 nM (active) | – |
| O=C1c2ccccc2-c2cc([N+](=O)[O-])c([N+](=O)[O-])cc21 | 3160 nM (active) | – |
| C=C[C@@H]1CN2CC[C@@H]1C[C@H]2[C@H](O)c1ccnc2ccccc12 | 3980 nM (active) | – |
| CCCC[C@@H]1C[C@H]1C(NP(=O)(c1ccccc1)c1ccccc1)c1ccc(Cl)cc1 (stereo not given in full) | – | -18.2% |
